# Results: PubChem BioAssay AID602144 (Vanderbilt Specialized Chemistry Center, 2011)
# Values without a mark were called inactive. The source made the active and inactive calls. Rule as the data show it: active = remaining activity below about 50%; inactive = the rest.
# Target: Phospholipase D1 (Homo sapiens) (UniProt Q13393)
# Test: PLD1 inhibitors in cells, Calu-1 cells, single concentration (AID 602144);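 also: tested at 200 nM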
# Details: cellular PLD1 activity, stronger effect = lower value
# Phospholipase D1 (Homo sapiens), sequence (Q13393 whole entry, looked up): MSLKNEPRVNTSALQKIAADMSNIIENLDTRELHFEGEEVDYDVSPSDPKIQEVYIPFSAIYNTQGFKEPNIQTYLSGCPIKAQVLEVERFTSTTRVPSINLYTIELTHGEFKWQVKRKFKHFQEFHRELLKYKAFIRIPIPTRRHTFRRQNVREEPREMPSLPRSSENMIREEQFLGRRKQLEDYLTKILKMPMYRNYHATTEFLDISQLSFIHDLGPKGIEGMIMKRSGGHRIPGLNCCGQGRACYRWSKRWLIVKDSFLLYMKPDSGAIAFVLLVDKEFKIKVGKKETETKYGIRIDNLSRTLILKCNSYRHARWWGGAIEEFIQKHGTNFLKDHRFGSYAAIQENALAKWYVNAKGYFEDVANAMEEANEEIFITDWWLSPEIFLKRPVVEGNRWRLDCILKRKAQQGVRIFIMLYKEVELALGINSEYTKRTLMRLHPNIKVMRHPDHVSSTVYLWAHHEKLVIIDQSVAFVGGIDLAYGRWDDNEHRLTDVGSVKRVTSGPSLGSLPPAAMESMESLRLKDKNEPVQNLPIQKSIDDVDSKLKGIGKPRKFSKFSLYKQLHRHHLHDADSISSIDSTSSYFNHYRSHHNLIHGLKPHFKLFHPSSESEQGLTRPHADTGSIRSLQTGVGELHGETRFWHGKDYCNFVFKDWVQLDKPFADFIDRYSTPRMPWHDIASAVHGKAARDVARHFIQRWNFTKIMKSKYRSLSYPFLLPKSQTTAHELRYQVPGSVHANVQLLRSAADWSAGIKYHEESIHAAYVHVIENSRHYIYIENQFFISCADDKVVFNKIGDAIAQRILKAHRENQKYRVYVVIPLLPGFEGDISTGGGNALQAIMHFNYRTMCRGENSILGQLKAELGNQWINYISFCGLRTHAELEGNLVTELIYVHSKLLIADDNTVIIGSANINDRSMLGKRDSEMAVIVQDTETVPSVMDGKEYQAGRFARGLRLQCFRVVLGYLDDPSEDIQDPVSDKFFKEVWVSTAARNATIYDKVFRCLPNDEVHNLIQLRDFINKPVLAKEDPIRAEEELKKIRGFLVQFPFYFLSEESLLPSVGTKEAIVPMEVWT
# Phospholipase D1 (Homo sapiens), sequence (Q13393 whole entry, looked up): as above
row,SMILES,remaining activity
1,O=C(CCc1ccc(F)cc1)NCCN1CCC(n2c(=O)[nH]c3ccccc32)CC1,75.2%
2,O=C(NCCN1CCC(n2c(=O)[nH]c3ccccc32)CC1)c1ccc2c(ccc3ccc4ccccc4c32)c1,74.8%
3,Cn1c(=O)n(C2CCN(CCNC(=O)[C@H]3C[C@@H]3c3ccccc3)CC2)c2ccccc21,76.2%
4,C[C@@H](CN1CCC(n2c(=O)[nH]c3ccccc32)CC1)NC(=O)CSc1ccccc1,48.1% (active)
5,O=C(NCCN1CCC(n2c(=O)[nH]c3ccccc32)CC1)Nc1cccc(OC(F)(F)F)c1,131%
6,COc1ccc2c(c1)c(CC(=O)NCCN1CCC(n3c(=O)[nH]c4ccccc43)CC1)c(C)n2C(=O)c1ccc(Cl)cc1,98.1%
7,C[C@@H](CN1CCC(n2nnc3cc(C(F)(F)F)ccc32)CC1)NC(=O)c1ccc2ccccc2c1,65.2%
8,O=C(NCCN1CCC(n2c(=O)[nH]c3ccccc32)CC1)c1ccc2c(c1)CCCC2,83.6%
9,C[C@@H](CN1CCC(n2c(=O)[nH]c3ccccc32)CC1)NC(=O)c1cc2cc(F)ccc2[nH]1,30.1% (active)
10,O=C1Cc2cc(CCN3CCN(c4nsc5ccccc45)CC3)c(Cl)cc2N1,75.1%
11,O=C(NCCN1CCC(n2c(=O)[nH]c3ccccc32)CC1)C1CCCCCC1,98.9%
12,O=C(NCCN1CCC(n2c(=O)[nH]c3ccccc32)CC1)Nc1ccccc1C(F)(F)F,131%
13,C[C@@H](CN1CCC(n2c(=O)[nH]c3ccccc32)CC1)NC(=O)c1cccnc1,41.1% (active)
14,Nc1ccc(C(=O)NCCN2CCC(n3c(=O)[nH]c4ccccc43)CC2)c(F)c1,68.5%
15,O=C(NCCN1CCC(n2c(=O)[nH]c3cc(Cl)ccc32)CC1)c1ccc2ccccc2c1,10.3% (active)
16,O=C(NCCN1CCC(n2c(=O)[nH]c3ccccc32)CC1)c1cscn1,16.7% (active)
17,O=C(NCCN1CCC(n2c(=O)[nH]c3ccccc32)CC1)c1ncccn1,120%
18,O=C(c1ccc(Cl)cc1)N(CCN1CCC(n2c(=O)[nH]c3ccccc32)CC1)C(=O)c1ccc(Cl)cc1,63.9%

row,SMILES,remaining activity
1,O=C(c1ccc2ccccc2c1)N1CCC(n2c(=O)[nH]c3cc(Cl)ccc32)CC1,77.3%
2,O=C(NCCN1CCC(n2c(=O)[nH]c3cc(I)ccc32)CC1)c1ccc(Cl)cc1,15.6% (active)
3,O=C(NCCN1CCC(n2c(=O)[nH]c3ccccc32)CC1)C1CCCCCCCCCC1,85.9%
4,CC(C)[C@@H](CN1CCC(n2c(=O)[nH]c3ccccc32)CC1)NC(=O)[C@@H]1C[C@H]1c1ccccc1,82.9%
5,O=C(NCCN1CC=C(n2nnc3cc(C(F)(F)F)ccc32)CC1)c1cnc2ccccc2c1,44.5% (active)
6,O=C(NCCN1CCC(c2nc3ccccc3[nH]2)CC1)C1CC1c1ccccc1 (stereo unspecified),56.9%
7,O=C(NCCN1CCC2(CC1)CCN(c1ccccc1)C2=O)c1ccc2ccccc2c1,113%
8,O=C(NCCN1CCC2(CC1)CNc1ccccc12)c1cnc2ccccc2c1,126%
9,NC1(CN2CCC(n3c(=O)[nH]c4ccccc43)CC2)CCCC1 (tested in a mixture with another compound),86.8%
10,C[C@H](CN1CCC2(CC1)CNCc1ccccc12)NC(=O)c1cnc2ccccc2c1,69%
11,O=C(NCCN1CCC2(C=Cc3ccccc32)CC1)c1cnc2ccccc2c1,126%
12,O=C(Cc1ccc2ccccc2c1)NCCN1CCC(n2c(=O)[nH]c3ccccc32)CC1,87.7%
13,O=C(NCCN1CCC2(CCc3ccccc32)CC1)[C@H]1C[C@@H]1c1ccccc1,125%
14,O=C1c2ccccc2C(=O)N1CCN1CCC(n2c(=O)[nH]c3cc(Cl)ccc32)CC1,107%
15,CS(=O)(=O)N1CC2(CCN(CCNC(=O)c3cnc4ccccc4c3)CC2)c2ccccc21,99.4%
16,COc1cccc(N2CCN(CCNC(=O)c3ccc(C)cc3)CC2)c1,84.8%
17,O=C(NCCN1CCC(C(=O)Nc2ccccc2)CC1)c1ccc2ccccc2c1,102%
18,O=C(NCCN1CCC2(CC1)CNCc1ccccc12)c1ccc2ccccc2c1,122%
